Results taken from the supplement of paper PMC10646978.
± gives the standard deviation.

Experiments:
Details in all cases: modulator concentration 10 µM
[1] = tested on: RAW-Dual (murine macrophage reporter line); assay: NF-kB reporter (SEAP) activity fold change vs agonist alone; higher = enhanced NF-kB activity
Procedure, shortened: (§1)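 Compound reached 10 μM final in each well by pin transfer, onto RAW-Dual murine macrophage reporter cells seeded at 50 000 per well in 384-well plates. After 1 hour at 37 °C, the cells were stimulated overnight with a PRR agonist. SEAP in the supernatant was read with QUANTI-Blue at 620 nm absorbance for NF-κB, and Lucia luciferase was read with QUANTI-Luc luminescence for IRF. Each signal was turned into fold change against the mean agonist-only control on the same plate, and two replicate plates were averaged with propagated errors.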

[2] = tested on: RAW-Dual (murine macrophage reporter line); assay: IRF reporter (Lucia luciferase) activity fold change vs agonist alone; higher = enhanced IRF activity
Procedure, shortened: as §1

[3] = tested on: RAW-Dual (murine macrophage reporter line); assay: viability score (confluency relative to resting cells, overnight) (fraction); higher = more viable, active = viable (0.7 or more)
Procedure, shortened: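 Confluency was the readout: RAW-Dual macrophages were imaged with IncuCyte after an overnight exposure to compound at 10 μM final. IncuCyte software produced two masks over all imaged wells. The viability score expresses confluency against resting cells, and both masks had to exceed 70% of resting cells for a compound to meet the cutoff.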

[4] = agonist: CpG ODN 1826 0.5 ug/mL

Row | Compound | NF-kB reporter [1, 4] | NF-kB reporter ([1]; agonist: LPS 0.1 ug/mL) | NF-kB reporter ([1]; agonist: MPLA […]) | IRF reporter ([2]; agonist: 3'3'-cGAMP 10 ug/mL) | IRF reporter ([2]; agonist: LPS 0.1 ug/mL) | IRF reporter ([2]; agonist: MPLA […]) | viability score [3]
1 | COc1ccc(OC)c(-c2csc(NC(=O)Cc3ccc(F)cc3)n2)c1 | 0.902 ± 0.097 | 0.944 ± 0.069 | 1.12 ± 0.1 | 1.1 ± 0.078 | 1.2 ± 0.18 | 1.38 ± 0.36 | 0.998 (active)
2 | COc1cc(Br)c(C=C(C#N)c2nn(-c3ccccc3)c(N)c2C#N)cc1OC | 1.25 ± 0.1 | 1.09 ± 0.08 | 1.07 ± 0.1 | 0.936 ± 0.025 | 1.25 ± 0.24 | 1.18 ± 0.25 | 1.01 (active)
3 | Cc1cc2c(s1)Nc1ccccc1N=C2N1CCN(C)CC1 | 0.278 ± 0.057 | 1.03 ± 0.36 | 0.929 ± 0.056 | 0.819 ± 0.049 | 1.16 ± 0.37 | 0.974 ± 0.075 | 1 (active)
4 | COc1cccc(CC(=O)N2CCC(Oc3ccc4ccccc4n3)C2)c1 (stereo not drawn) | 0.762 ± 0.04 | 1.18 ± 0.14 | 1 ± 0.077 | 0.938 ± 0.056 | 1.18 ± 0.14 | 1.24 ± 0.25 | 1 (active)
5 | CCCN1CCC(NCCc2cccc(Cl)c2)CC1 | 0.11 ± 0.018 | 0.9 ± 0.14 | 1.18 ± 0.091 | 0.704 ± 0.045 | 1.13 ± 0.18 | 1.13 ± 0.17 | 1 (active)
6 | CN(C(=NS(=O)(=O)c1ccccc1)c1ccccc1)c1ccc(O)cc1 | 1.05 ± 0.19 | 1.39 ± 0.11 | 1.16 ± 0.096 | 0.968 ± 0.063 | 1.2 ± 0.26 | 1.24 ± 0.2 | 1.01 (active)
7 | CN(Cc1cnc2nc(N)nc(N)c2n1)c1ccc(C(=O)N[C@@H](CCC(=O)O)C(=O)O)cc1 | 0.668 ± 0.16 | 0.862 ± 0.28 | 0.764 ± 0.045 | 0.612 ± 0.049 | 1.02 ± 0.35 | 0.993 ± 0.16 | 0.574 (inactive)
8 | O=c1c(-c2ccccc2)coc2cc(O)ccc12 | 1.2 ± 0.089 | 1.09 ± 0.11 | 1.13 ± 0.049 | 0.886 ± 0.051 | 1 ± 0.11 | 0.973 ± 0.097 | 1 (active)
9 | O=c1cc(-c2ccc(O)cc2)oc2cc(OC3OC(CO)C(O)C(O)C3O)cc(O)c12 (stereo not drawn) | 1.14 ± 0.11 | 1.06 ± 0.072 | 1.05 ± 0.022 | 0.911 ± 0.094 | 0.966 ± 0.05 | 1.01 ± 0.086 | 0.998 (active)
10 | O=C(CCCn1nc(-c2ccc(F)cc2)ccc1=O)Nc1ccc(C(F)(F)F)cc1 | 0.89 ± 0.097 | 0.97 ± 0.055 | 1.05 ± 0.038 | 0.346 ± 0.038 | 1.01 ± 0.041 | 0.748 ± 0.15 | 0.99 (active)
11 | Oc1cc(O)c2c(c1)OC(c1ccc(O)c(O)c1)C(O)C2 (stereo not drawn) | 0.936 ± 0.098 | 0.859 ± 0.087 | 1.05 ± 0.1 | 0.891 ± 0.028 | 1.13 ± 0.17 | 1.29 ± 0.32 | 1.06 (active)
12 | O=C(CCCN1CCC(O)(c2ccc(Br)cc2)CC1)c1ccc(F)cc1 [Prestw-509] | 0.892 ± 0.15 | 1.12 ± 0.14 | 1.04 ± 0.13 | 0.925 ± 0.024 | 1.01 ± 0.16 | 1.16 ± 0.13 | 0.998 (active)
13 | CCN(CC)Cc1cc(Nc2ccnc3cc(Cl)ccc23)ccc1O.Cl.Cl.O.O | 0.606 ± 0.026 | 0.671 ± 0.054 | 0.944 ± 0.068 | 1.39 ± 0.23 | 1.22 ± 0.24 | 1.16 ± 0.46 | 0.931 (active)
14 | Cc1cc(OCCCOc2cccc3cccnc23)ccc1Cl | 0.752 ± 0.06 | 1.02 ± 0.058 | 0.864 ± 0.052 | 0.998 ± 0.025 | 1.14 ± 0.18 | 1.03 ± 0.27 | 1 (active)
